ChEMBL document CHEMBL3988442, “University of Dundee, Small-Polar-MMV Screening Library” (2021)
Hit rate of the full screen: of about 48,000 compounds, about 13,000 (27%) showed an effect of 50% or more. This is one part of the list.

system: Wolbachia pipientis; test: Anti-Wolbachia Cell-Based Screen; type: functional; design: scale not given: in the data most compounds retested in dose-response had high values; conditions: 5 µM

| SMILES | Percent Effect |
| --- | --- |
| Cc1cn(Cc2nc(CC(C)C)nn2-c2ccccn2)c(=O)[nH]c1=O | 5.875% |
| Cc1cc(-c2cnc(NC3CCCC3)nc2-c2ccco2)on1 | 111.9% |
| COc1cccc(N2CCC(N3C[C@@H](NC(C)=O)[C@H](C(C)C)C3)CC2)c1 | 4.736% |
| O=C1NC2(CCN(Cc3cccnc3)CC2)CC1c1ccncc1 (stereo not drawn) | -17.77% |
| Cc1cc(=O)n(C)cc1NC(=O)Cc1cccc(Cl)c1 | 5.962% |
| O=C(NCCC(=O)N1CCCC1)C(OC1CCCC1)c1ccccc1 (stereo not drawn) | -0.3907% |
| O=C(NCCc1ccncc1)c1ccc(N2CCOCC2)cc1 | -6.093% |
| Cc1nnc(CN(C)CCCOc2ccc(Cl)cc2)o1 | -9.497% |
| COC(=O)c1cccc(C(=O)N2CCCCC2CCn2ccnc2C)c1 (stereo not drawn) | -0.7359% |
| Cc1cn(CC(=O)N(C)Cc2cccc3ncccc23)c(=O)[nH]c1=O | -19.07% |
| COCCNc1ccc(CC2CCCN(C3CCOCC3)C2)nn1 (stereo not drawn) | 121.9% |
| Cc1nc(CN2CCC2(CCCc2ccccn2)C(=O)N(C)C)co1 (stereo not drawn) | 74.52% |
| COc1ccccc1C(C)(C)NCc1ccc(C)o1 | 6.664% |
| CCOc1ccc2cc(C(=O)N3CCn4c(CC)nnc4C3)[nH]c2c1 | 104.5% |
| COc1c(C2CCCN2CC(=O)NCc2ccccn2)c(C)nn1C (stereo not drawn) | 101.4% |
| Cn1cnc2c(N3CCCC3)nc(C3CCN(CC4CC4)CC3)cc21.O=C(O)C(F)(F)F.O=C(O)C(F)(F)F | -3.967% |
| CC(=O)N1CCN(c2nc(C(F)(F)F)nc3sc(C)c(C)c23)CC1 | 10.88% |
| O=C(Nc1ccc(F)c(Cl)c1)N1CCCN([C@H]2COC[C@@H]2O)CC1 | 0.3317% |
| CCOc1ccc(NC2CCN(CC(F)(F)F)C2=O)cc1C (stereo not drawn) | -0.2214% |
| CN(CC(=O)N(C)C1CCCCC1)C1CCc2ccccc21 (stereo not drawn) | -4.106% |
| CN(CCCNC(=O)c1ccc(C#N)cc1)CC(F)(F)F | -0.8138% |
| COc1cccc(OCC(=O)N(C)c2cccnc2)c1 | 104.9% |
| CC(=O)N1CCCCC1c1cc(CO)[nH]n1 (stereo not drawn) | -3.311% |

| SMILES | Percent Effect |
| --- | --- |
| N#Cc1ccc(CN2CCCN(C(=O)CCn3cncn3)CC2)cc1 | -4.749% |
| Cc1nc(CN2C(=O)CCC23CCN(Cc2cccn2C)CC3)cs1.O=C(O)C(F)(F)F.O=C(O)C(F)(F)F | 110.4% |
| O=C1CN(c2ccc(CNC(=O)c3ccc[nH]3)cc2F)CCN1 | 1.628% |
| CC(C)(C)c1ncc(CNCC2CCCN2c2cccnn2)s1 (stereo not drawn) | 130.1% |
| CN1N=C(C(=O)N2CCCCC2)S(=O)(=O)c2ccccc21 | 9.429% |
| Cc1cc(S(=O)(=O)NC(C)(C)CN)c(F)cc1F.Cl | 112.3% |
| CN([C@@H]1CC[C@@H](N2CCOCC2)[C@@H]1O)S(=O)(=O)c1ccccc1 | 122.9% |
| CN1C(=O)CCC12CCN(S(=O)(=O)c1ccccc1)CC2 | -37.9% |
| CC(NC(=O)NC1CCN(Cc2ccncc2)CC1)c1ccc(F)cc1 (stereo not drawn) | 24.84% |
| CC(C)(C)N1CC(C(=O)NCc2noc(Cc3ccccc3)n2)CC1=O (stereo not drawn) | -0.1463% |
| COC(=O)C(C)NC(=O)CSCc1nc(O)c2cc(C(C)C)sc2n1 (stereo not drawn) | 3.354% |
| CC(C)(C)CN1CCC[C@H]1c1nc(-c2cncnc2N)no1 | -5.651% |
| COc1ccc(CN(C)C(=O)c2nnc(CN(C)C)o2)cc1 | -11.59% |
| CC(C)Cn1cc(NC(=O)NCC2CCN(c3ccccc3)C2)cn1 (stereo not drawn) | -4.161% |
| CCc1noc(C(C)N2CCN(c3ncnc4sccc34)CC2)n1 (stereo not drawn) | -87.61% |
| Cc1nc(-c2ccncc2)nc(N(C)CCc2ccncc2)c1C | 0.9394% |
| CCc1cc(N[C@@H](CO)C(N)=O)n2nc(C)c(C)c2n1 | 2.16% |
| Cn1ccc(C(=O)N2CCOC(c3ccc(C(N)=O)cn3)C2)n1 (stereo not drawn) | 91.81% |
| O=C(N1CCCC1)N1CCn2c(Cn3cccn3)cnc2C1 | 0.9982% |
| CC(=O)Nc1ccc(C(=O)Nc2cnc3n2CCCC3)cc1C | 7.352% |
| O=C(O)COc1ccc(Cl)cc1CN1CCC2(CCNCC2)CC1 | -7.41% |
| O=C(NS(=O)(=O)c1cccc(C(F)(F)F)c1)c1cscn1 | 5.239% |
| Cl.O=C(Cn1c(-c2ccco2)cc2cccnc21)N1CCCC1 | 109.6% |

| SMILES | Percent Effect |
| --- | --- |
| CCN1C[C@@H]2CN(S(=O)(=O)c3cccs3)C[C@@H]2C1=O | -17.06% |
| Cn1ncc2c1CCCC2NCc1ccc(OCc2cccnc2)cc1 (stereo not drawn) | 102.9% |
| COCCN(Cc1ccccn1)C(=O)CC1OCCc2ccsc21 (stereo not drawn) | 1.398% |
| CCc1ccccc1-n1cc(O)c(C(=O)N2CCCCC2)n1 | -6.715% |
| CN1CCCN(C(=O)c2nnn(-c3ccc(C(F)(F)F)cc3)n2)CC1 | 20.55% |
| CC(NC(=O)NCc1cccs1)c1ccc2c(c1)CCC(=O)N2 (stereo not drawn) | 122.7% |
| Cc1ncccc1Oc1nccnc1C1CCN(C(C)C)CC1 | -4.012% |
| Cc1ccc(OCC(=O)NC2CC2)nc1 | -4.219% |
| C[C@@H]1CN(CCOCc2ccccc2)CC[C@@]1(O)C1CCC1 | -4.959% |
| Cc1cc(CC(=O)N(CC2CN(C)CCO2)c2nccs2)no1 (stereo not drawn) | -0.7073% |
| O=S(=O)(NC[C@H]1OC[C@@H](NCc2cccs2)[C@@H]1O)c1ccccc1 | -1.267% |
| Cc1ncc2c(n1)CN(CC(=O)Nc1nncs1)CC2 | 10.92% |
| CN(C)Cc1cc(C2CCCN(S(=O)(=O)c3cccc(Cl)c3)C2)nn1C (stereo not drawn) | 157.3% |
| CC1(C)CN(C(=O)CC2CCC2)C[C@]1(C)O | 6.618% |
| CCc1nc2n(n1)CC(NCc1ccnc(-c3ccccc3)n1)CC2 (stereo not drawn) | 7.748% |
| CS(=O)(=O)NCC(=O)NCc1cccnc1-n1cnc2ccccc21 | 9.043% |
| CC(C)(C)c1nnc2n1C(C(=O)N1CCN(c3ncccn3)CC1)CC2 (stereo not drawn) | 115.5% |
| Cc1cccc(C)c1NC(=O)c1cccc(N(C)S(C)(=O)=O)c1C | 108.1% |
| CN1CC(Nc2nc3c(cnn3C(C)(C)C)c(=O)[nH]2)CCC1=O (stereo not drawn) | 10.78% |
| Cc1nn(C)c(C)c1C1CCCN1C(=O)c1ccnc(N(C)C)c1 (stereo not drawn) | 114% |
| Cc1ccc(-c2noc(CCC3CCN(C)CC3)n2)nn1 | -9.501% |
| CN(C)c1cccc(C(=O)NCC(O)c2cccs2)c1 (stereo not drawn) | -6.039% |
